In PubChem BioAssay:
Calls of active or inactive are those of the source.

Experiments:
[1] = E. coli DRC41 culture turbidity changes, primary screen, E. coli filamentation inducer project, strain DRC41, OD650, 48 h (AID 1152);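 note: E. coli MC1000 strain DRC41 lacking acrAB efflux pump and sulA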; conditions: E. coli DRC41 (acrAB sulA), higher = more signal, called active from +8 up or from −8 down
[2] = small-molecule binders of probe aLefty1, primary screen, biochemical, small-molecule microarray, 635/667 nm fluorescence (AID 1153); conditions: higher = more signal;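 note: score merges spot fluorescence with signal-to-noise ratio from the scanned slide images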
[3] = PSAC antagonists in infected red cells, primary screen, cell-based, P. falciparum Indochina, OD700, 1 h (AID 1154); conditions: P. falciparum Indochina infected RBC osmotic lysis, higher = more signal, called active from +8 up or from −8 down
[4] = PSAC antagonists in infected red cells, primary screen, cell-based, P. falciparum Indochina, OD700, 2 h (AID 1155);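 note: lysis reports solute entry through the parasite surface anion channel PSAC; channel blockers reduce lysis of infected cells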; conditions: P. falciparum Indochina infected erythrocytes, osmotic lysis OD700; higher = more signal, called active from +8 up or from −8 down
[5] = osmotic lysis modulators in infected erythrocytes, primary screen, PSAC antagonist project, cell-based, P. falciparum Indochina, OD700, 3 h (AID 1156); conditions: higher = more signal, called active from +8 up or from −8 down
[6] = PSAC antagonists in infected red cells, primary screen, cell-based, P. falciparum Indochina, OD700, 18 h (AID 1157); conditions: P. falciparum Indochina infected erythrocytes, osmotic lysis OD700, 18 h; higher = more signal, called active from +8 up or from −8 down
[7] = modulators of S6 phosphorylation in cells, primary screen, cell-based, A549, cytoblot, luminescence, serum-stimulated (AID 1158); conditions: A549 phospho-S6 cytoblot, 5 h, higher = more signal;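 note: serum-stimulated A549 lung adenocarcinoma cells; signal is phosphorylated S6 detected by cytoblot immunostaining with HRP secondary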
[8] = target: NADPH oxidase 2 (Homo sapiens) (UniProt P04839); experiment: NOX2-dependent H2O2 signal modulators, primary screen, NOX inhibitor project, cell-based, HEK293-NOX2, PMA-stimulated, Amplex Red fluorescence (AID 1159); conditions: 45 min, higher = more signal, called active from +8 up or from −8 down; note: test concentration not given here
[9] = target: NADPH oxidase 4 (Homo sapiens) (UniProt Q9NPH5); experiment: NOX4-dependent H2O2 signal modulators, primary screen, NOX inhibitor project, cell-based, HEK293-NOX4, tetracycline-induced, Amplex Red fluorescence (AID 1160); conditions: 45 min, higher = more signal, called active from +8 up or from −8 down
[10] = target: NADPH oxidase 5 (Homo sapiens) (UniProt Q96PH1); experiment: NOX5-dependent H2O2 signal modulators, primary screen, NOX inhibitor project, cell-based, HEK293-NOX5, Amplex Red fluorescence (AID 1161); conditions: HEK293-NOX5, ionomycin, 45 min, higher = more signal
[11] = A549 cell viability effects, profiling panel, calcein-AM fluorescence, 48 h, basal (AID 1162); conditions: higher = more signal; note: test concentration not given here
[12] = adipocyte viability effects, profiling panel, cell-based, 3T3-L1 adipocytes, calcein-AM fluorescence, 48 h, basal (AID 1163); conditions: 3T3-L1 adipocytes viability, higher = more signal; note: test concentration not given here
[13] = HepG2 cell viability effects, profiling panel, calcein-AM fluorescence, 48 h, basal (AID 1164); conditions: higher = more signal; note: test concentration not given here
[14] = MM1S cell viability effects, profiling panel, calcein-AM fluorescence, 48 h, basal (AID 1165); conditions: higher = more signal;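 note: viability of MM1S multiple myeloma cells under basal unstimulated conditions; test concentration not given here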
[15] = basal RPMI8226 viability, no added stimulus, profiling panel, cell-based, calcein-AM fluorescence, 48 h, PK04 Diversity Set (AID 1166); conditions: RPMI8226 myeloma viability, higher = more signal;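 note: cells grown under basal conditions without added stimulus; test concentration not given here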
[16] = basal HepG2 mitochondrial membrane potential changes, profiling panel, cell-based, JC-1 fluorescence, 24 h, 100 nL compound (AID 1167); conditions: higher = more signal; note: test concentration not given here
[17] = basal 3T3-L1 adipocyte mitochondrial potential changes, profiling panel, cell-based, JC-1 fluorescence, 3T3-L1 adipocytes, 24 h, 100 nL compound (AID 1168); conditions: JC-1 mitochondrial fluorescence, higher = more signal, called active from +8 up or from −8 down; note: test concentration not given here
[18] = basal RPMI8226 mitochondrial membrane potential changes, profiling panel, cell-based, JC-1 fluorescence, 24 h, 100 nL compound (AID 1169); conditions: RPMI8226 myeloma, JC-1 mitochondrial potential fluorescence, higher = more signal; note: test concentration not given here
[19] = basal MM1S mitochondrial membrane potential changes, profiling panel, cell-based, JC-1 fluorescence, 24 h, 100 nL compound (AID 1170); conditions: higher = more signal; note: test concentration not given here
[20] = A549 lung cancer cell viability effects, profiling panel, resazurin fluorescence, 24 h, PK04 Diversity Set (AID 1171); conditions: higher = more signal, called active from +8 up or from −8 down; note: test concentration not given here

NADPH oxidase 4 (Homo sapiens), sequence (Q9NPH5 whole entry, looked up): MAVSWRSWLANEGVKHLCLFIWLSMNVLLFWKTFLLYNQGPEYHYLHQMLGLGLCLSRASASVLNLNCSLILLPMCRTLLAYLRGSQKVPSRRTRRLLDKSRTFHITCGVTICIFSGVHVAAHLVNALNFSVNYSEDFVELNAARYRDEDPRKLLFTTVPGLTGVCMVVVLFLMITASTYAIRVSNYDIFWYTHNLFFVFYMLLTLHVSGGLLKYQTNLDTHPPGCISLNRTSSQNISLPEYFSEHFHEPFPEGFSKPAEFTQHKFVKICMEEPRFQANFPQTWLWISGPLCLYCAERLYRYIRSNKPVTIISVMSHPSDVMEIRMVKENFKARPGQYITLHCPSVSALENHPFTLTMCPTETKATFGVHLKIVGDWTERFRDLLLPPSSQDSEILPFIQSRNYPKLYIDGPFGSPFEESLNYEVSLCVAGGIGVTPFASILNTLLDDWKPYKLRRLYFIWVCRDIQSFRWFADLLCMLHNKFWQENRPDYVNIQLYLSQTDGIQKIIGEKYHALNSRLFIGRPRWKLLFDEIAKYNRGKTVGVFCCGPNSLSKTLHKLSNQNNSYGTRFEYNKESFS
NADPH oxidase 5 (Homo sapiens), sequence (Q96PH1 whole entry, looked up): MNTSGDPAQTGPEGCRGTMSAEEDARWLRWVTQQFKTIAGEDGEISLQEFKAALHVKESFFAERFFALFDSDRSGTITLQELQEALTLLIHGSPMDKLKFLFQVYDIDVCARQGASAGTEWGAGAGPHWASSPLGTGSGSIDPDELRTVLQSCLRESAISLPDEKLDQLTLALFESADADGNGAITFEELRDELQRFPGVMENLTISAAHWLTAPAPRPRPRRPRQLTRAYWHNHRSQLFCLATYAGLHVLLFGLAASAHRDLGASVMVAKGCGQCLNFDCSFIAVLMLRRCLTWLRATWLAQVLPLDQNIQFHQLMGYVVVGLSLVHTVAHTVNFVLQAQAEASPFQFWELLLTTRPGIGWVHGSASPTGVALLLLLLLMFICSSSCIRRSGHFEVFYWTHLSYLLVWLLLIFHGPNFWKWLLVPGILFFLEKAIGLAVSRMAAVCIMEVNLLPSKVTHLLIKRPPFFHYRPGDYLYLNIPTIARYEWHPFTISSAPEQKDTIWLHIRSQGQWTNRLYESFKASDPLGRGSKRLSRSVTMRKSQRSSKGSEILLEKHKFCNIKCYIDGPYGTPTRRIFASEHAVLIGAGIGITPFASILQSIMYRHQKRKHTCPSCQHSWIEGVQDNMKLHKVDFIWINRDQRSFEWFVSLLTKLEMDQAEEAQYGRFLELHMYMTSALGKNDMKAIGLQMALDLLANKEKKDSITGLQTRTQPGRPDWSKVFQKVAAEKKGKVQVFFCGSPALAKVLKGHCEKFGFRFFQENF
NADPH oxidase 2 (Homo sapiens), sequence (P04839 whole entry, looked up): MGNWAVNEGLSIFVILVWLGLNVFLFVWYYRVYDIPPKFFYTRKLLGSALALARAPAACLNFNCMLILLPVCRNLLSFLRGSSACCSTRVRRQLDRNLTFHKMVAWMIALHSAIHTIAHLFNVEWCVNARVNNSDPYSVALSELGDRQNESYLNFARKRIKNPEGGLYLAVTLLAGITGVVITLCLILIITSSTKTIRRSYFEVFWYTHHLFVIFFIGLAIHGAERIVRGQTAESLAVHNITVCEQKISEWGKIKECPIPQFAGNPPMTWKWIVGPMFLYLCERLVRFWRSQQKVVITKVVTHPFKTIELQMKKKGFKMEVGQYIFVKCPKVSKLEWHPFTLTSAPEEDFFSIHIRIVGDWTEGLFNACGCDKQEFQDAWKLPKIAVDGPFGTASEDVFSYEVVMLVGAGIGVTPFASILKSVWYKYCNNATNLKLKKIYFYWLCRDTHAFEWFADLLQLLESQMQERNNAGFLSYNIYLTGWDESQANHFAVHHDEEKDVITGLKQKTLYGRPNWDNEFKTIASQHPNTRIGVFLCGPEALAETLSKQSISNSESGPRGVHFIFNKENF

Row | Structure (SMILES) | z-score [1] | composite z-score [2] | z-score [3] | z-score [4] | z-score [5] | z-score [6] | z-score [7] | z-score [8] | z-score [9] | z-score [10] | z-score [11] | z-score [12] | z-score [13] | z-score [14] | z-score [15] | z-score [16] | z-score [17] | z-score [18] | z-score [19] | z-score [20]
1 | CC(=O)OC[C@H]1O[C@H](CC=NOC[C@@H](O)COCc2ccco2)C=C[C@@H]1OC(C)=O | 0.241 (inactive) | 0.0509 | 0.77 (inactive) | -0.161 (inactive) | 0.482 (inactive) | 0.515 (inactive) | 0.0978 | -0.431 (inactive) | 0.748 (inactive) | 0.0957 | 1.04 | -0.0657 | 0.341 | -0.175 | -0.498 | 0.186 | 0.998 (inactive) | -0.198 | -1.01 | 0.0719 (inactive)
2 | COc1ccc(OC[C@@H]2CC3[C@@H](c4ccc(Br)cc4)[C@H](C)CC[C@H]3C(=O)O2)cc1 (stereo not given in full) | -0.594 (inactive) | -0.106 | 4.49 (inactive) | 1.7 (inactive) | 0.85 (inactive) | 0.759 (inactive) | 0.338 | -0.803 (inactive) | -0.178 (inactive) | -0.351 | 0.228 | 0.0081 | 0.139 | 0.332 | -0.204 | -0.96 | 0.533 (inactive) | 0.196 | 0.0404 | 0.582 (inactive)
3 | CCOC(=O)CCN1C(=O)[C@H]2[C@H]3[C@H](O)[C@H](O)CC(=NO[C@@H]4O[C@H](CO)[C@@H](O)[C@H](O)[C@H]4O)[C@@H]3CC[C@H]2C1=O | 0.998 (inactive) | 0.121 | 3.62 (inactive) | 0.155 (inactive) | 1.31 (inactive) | 0.82 (inactive) | -0.235 | -2.95 (inactive) | 0.332 (inactive) | -2.16 | 0.816 | -0.0641 | 1.19 | -0.269 | 0.238 | -0.0782 | -0.0421 (inactive) | 0.577 | -1.45 | -0.765 (inactive)
4 | C[C@@H](c1ccccc1)N1C(=O)[C@H]2[C@H]3[C@H](O)[C@H](O)CC(=NOC[C@@H](O)COCc4ccco4)[C@H]3CC[C@H]2C1=O | -0.309 (inactive) | -0.201 | 2.04 (inactive) | -0.0645 (inactive) | 0.33 (inactive) | 0.332 (inactive) | -0.632 | -1.37 (inactive) | 0.529 (inactive) | 0.122 | -0.428 | 0.565 | -0.187 | 0.352 | -1.83 | -0.137 | -0.387 (inactive) | -0.84 | -0.0829 | -0.268 (inactive)
5 | CCOC(=O)CCN1C(=O)[C@H]2[C@@H]3C(=CC[C@H]2C1=O)C(=O)[C@H]1O[C@H]1[C@H]3O | 0.244 (inactive) | -0.284 | 3.05 (inactive) | 0.673 (inactive) | 0.587 (inactive) | 0.254 (inactive) | 0.642 | 0.955 (inactive) | 0.35 (inactive) | 0.38 | 0.762 | 0.453 | -0.564 | -3.19 | -3.72 | -1.23 | 0.501 (inactive) | -1.1 | -2.74 | -0.899 (inactive)
